In PubChem BioAssay:
Calls of active or inactive are those of the source.

Key:
[1] = test system: PRMT1 (protein arginine N-methyltransferase 1); experiment: PRMT1 binders on small-molecule microarrays, primary screen, biochemical, small-molecule microarray, 635 nm fluorescence (AID 1088); conditions: small-molecule microarray binding, higher = more signal;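 further: binding of Prmt1 protein to compounds spotted on small-molecule microarray slides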
[2] = yeast growth modulation, basal conditions, primary screen, YJM789 clinical isolate, OD600, 24 h (AID 1089);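 further: growth of clinical yeast isolate S. cerevisiae YJM 789 seeded 1000 cells per well; test concentration not given here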; conditions: S. cerevisiae YJM789 growth, higher = more signal, called active from +8 up or from −8 down
[3] = fission yeast growth modulation, primary screen, strain 972, OD600, 24 h, no modulator (AID 1090);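 further: basal condition with compound alone and no growth modifier present; test concentration not given here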; conditions: S. pombe 972 growth, higher = more signal, called active from +8 up or from −8 down
[4] = S. cerevisiae growth modulation with rapamycin, primary screen, strain BY4716, OD600, 96 h (AID 1091); conditions: higher = more signal, called active from +8 up or from −8 down; further: test concentration not given here
[5] = target: Torsin-1A-interacting protein 2 (Homo sapiens) (UniProt Q8NFQ8); experiment: LULL1 binders on small-molecule microarray, primary screen, cell lysate, human LULL1 lysate, 635/667 nm fluorescence (AID 1092); conditions: hLULL1 lysate binding, 635 nm fluorescence, higher = more signal;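 further: probe is lysate of COS7 cells overexpressing human LULL1; score merges per-feature 667 nm fluorescence with signal-to-noise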
Chain of Torsin-1A-interacting protein 2 (Homo sapiens) (Q8NFQ8 whole entry, looked up): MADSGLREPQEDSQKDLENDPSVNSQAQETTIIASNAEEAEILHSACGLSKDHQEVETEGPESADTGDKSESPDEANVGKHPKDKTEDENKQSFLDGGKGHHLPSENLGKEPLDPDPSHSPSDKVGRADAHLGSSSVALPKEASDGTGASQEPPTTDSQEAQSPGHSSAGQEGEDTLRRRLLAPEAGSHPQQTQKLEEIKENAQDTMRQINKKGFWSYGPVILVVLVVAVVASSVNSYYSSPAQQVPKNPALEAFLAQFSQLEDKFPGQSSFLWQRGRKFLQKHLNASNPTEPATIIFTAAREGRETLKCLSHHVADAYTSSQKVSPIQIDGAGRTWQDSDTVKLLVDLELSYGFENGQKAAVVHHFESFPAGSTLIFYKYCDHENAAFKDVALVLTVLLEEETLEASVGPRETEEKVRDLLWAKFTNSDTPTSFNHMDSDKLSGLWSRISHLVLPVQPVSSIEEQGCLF

[6] = E. coli growth modulation, two-sided OD650, primary screen, E. coli filamentation project, strain DRC41, 24 h (AID 1093); conditions: OD650, 24 h, higher = more signal, called active from +8 up or from −8 down;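 further: MC1000 strain lacking acrAB efflux and sulA so SOS filamentation is blocked; test concentration not given here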
[7] = small-molecule microarray binders of probe aLefty2, primary screen, biochemical, biotinylated probe, 635/667 nm fluorescence (AID 1094); conditions: higher = more signal;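 further: score merges spot fluorescence near 667 nm with spot signal-to-noise ratio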
[8] = test system: Noggin (protein binding on small-molecule microarray); experiment: Noggin binders on small-molecule microarray, primary screen, biochemical, 635/667 nm fluorescence (AID 1095); conditions: 635 nm fluorescence, higher = more signal;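 further: score merges 667 nm feature fluorescence with signal to noise over triplicate slides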
[9] = target: Neurogenic locus notch homolog protein 3 (Homo sapiens) (UniProt Q9UM47); experiment: NOTCH3 binders on small-molecule microarray, primary screen, biochemical, 635/667 nm fluorescence (AID 1096); conditions: NOTCH3 binding, 635 nm fluorescence, higher = more signal
Chain of Neurogenic locus notch homolog protein 3 (Homo sapiens) (Q9UM47 whole entry, looked up): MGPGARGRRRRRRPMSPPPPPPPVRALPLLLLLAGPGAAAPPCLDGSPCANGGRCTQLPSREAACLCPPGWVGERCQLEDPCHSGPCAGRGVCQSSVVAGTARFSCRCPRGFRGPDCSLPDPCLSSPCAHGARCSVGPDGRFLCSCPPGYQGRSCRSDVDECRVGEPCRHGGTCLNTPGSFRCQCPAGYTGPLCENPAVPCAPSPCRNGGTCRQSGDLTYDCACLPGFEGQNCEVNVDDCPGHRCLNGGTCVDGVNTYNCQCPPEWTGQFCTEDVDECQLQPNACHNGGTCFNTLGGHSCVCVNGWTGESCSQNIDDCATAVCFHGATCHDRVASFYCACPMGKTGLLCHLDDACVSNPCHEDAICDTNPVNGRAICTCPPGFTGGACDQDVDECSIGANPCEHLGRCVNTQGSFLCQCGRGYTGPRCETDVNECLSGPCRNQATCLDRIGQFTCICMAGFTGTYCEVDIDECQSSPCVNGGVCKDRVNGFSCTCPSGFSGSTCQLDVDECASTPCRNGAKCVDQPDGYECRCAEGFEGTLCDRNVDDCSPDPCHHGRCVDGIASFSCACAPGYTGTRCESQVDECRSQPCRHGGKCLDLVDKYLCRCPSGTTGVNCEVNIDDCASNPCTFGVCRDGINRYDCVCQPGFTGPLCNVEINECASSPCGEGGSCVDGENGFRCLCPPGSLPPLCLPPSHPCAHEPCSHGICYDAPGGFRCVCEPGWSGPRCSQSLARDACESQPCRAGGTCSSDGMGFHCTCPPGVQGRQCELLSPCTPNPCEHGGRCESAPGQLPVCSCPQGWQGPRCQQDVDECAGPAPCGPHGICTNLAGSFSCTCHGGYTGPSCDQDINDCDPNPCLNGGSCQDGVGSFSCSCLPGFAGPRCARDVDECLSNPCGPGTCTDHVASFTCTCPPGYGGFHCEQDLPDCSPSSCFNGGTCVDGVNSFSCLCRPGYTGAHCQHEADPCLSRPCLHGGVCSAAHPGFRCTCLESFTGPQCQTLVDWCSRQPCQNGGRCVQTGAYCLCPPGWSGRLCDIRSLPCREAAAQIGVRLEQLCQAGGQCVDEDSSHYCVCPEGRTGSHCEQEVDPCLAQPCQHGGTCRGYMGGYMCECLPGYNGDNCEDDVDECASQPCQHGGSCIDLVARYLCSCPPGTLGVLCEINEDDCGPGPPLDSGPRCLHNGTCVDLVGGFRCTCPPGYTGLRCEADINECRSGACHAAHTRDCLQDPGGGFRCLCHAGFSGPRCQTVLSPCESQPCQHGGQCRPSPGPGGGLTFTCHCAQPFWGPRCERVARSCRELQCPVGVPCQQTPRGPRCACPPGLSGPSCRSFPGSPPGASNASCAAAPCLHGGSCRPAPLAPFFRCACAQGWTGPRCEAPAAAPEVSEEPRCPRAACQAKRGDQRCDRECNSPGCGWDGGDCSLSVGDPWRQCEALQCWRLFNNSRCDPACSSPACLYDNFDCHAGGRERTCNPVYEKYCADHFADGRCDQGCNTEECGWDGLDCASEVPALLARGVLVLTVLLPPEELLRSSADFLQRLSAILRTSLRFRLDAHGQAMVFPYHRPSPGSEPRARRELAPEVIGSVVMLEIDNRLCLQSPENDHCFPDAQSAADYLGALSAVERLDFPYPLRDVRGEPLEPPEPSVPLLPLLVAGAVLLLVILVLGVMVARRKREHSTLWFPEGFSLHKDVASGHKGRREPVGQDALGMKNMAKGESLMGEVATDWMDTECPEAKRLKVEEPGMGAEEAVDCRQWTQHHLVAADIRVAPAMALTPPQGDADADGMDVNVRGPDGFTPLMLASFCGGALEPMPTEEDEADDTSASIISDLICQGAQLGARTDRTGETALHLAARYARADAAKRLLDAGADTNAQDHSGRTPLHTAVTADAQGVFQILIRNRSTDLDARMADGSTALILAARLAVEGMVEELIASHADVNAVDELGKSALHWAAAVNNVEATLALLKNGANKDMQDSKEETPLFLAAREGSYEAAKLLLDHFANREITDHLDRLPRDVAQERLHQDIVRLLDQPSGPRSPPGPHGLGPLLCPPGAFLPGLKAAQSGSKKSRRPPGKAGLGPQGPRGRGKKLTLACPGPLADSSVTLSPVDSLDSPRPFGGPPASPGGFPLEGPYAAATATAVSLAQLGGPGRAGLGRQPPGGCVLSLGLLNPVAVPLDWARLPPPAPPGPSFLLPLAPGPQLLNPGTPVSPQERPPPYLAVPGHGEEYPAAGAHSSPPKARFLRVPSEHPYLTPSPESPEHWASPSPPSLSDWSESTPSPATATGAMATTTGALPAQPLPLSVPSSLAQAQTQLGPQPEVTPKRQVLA

[10] = small-molecule microarray binders of probe aEGFR, primary screen, biochemical, biotinylated probe, 635/667 nm fluorescence (AID 1097); conditions: higher = more signal;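 further: probe is a biotinylated anti-EGFR antibody binding compounds printed on slides; score combines fluorescence near 667 nm and signal to noise of each spot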
[11] = test system: Plasmodium falciparum Sir2 (PF13_0152, Sir2A); experiment: pfSir2 binders on small-molecule microarrays, primary screen, biochemical, small-molecule microarray, 635 nm fluorescence (AID 1098); conditions: small-molecule microarray binding, fluorescence 635 nm; higher = more signal;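 further: score merges spot fluorescence intensity with its signal-to-noise ratio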
[12] = small-molecule microarray binders of probe aDKK1, primary screen, biochemical, biotinylated probe, 635/667 nm fluorescence (AID 1099); conditions: higher = more signal;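 further: score merges 667nm spot fluorescence with signal to noise across triplicate slides; reference of the scale not given here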
[13] = small-molecule microarray binders of probe aCHRDL2, primary screen, biochemical, biotinylated probe, 635/667 nm fluorescence (AID 1100); conditions: higher = more signal
[14] = splicing luciferase reporter signal modulators, primary screen, spliceosome inhibition project, cell-based, HEK293, splice +/- reporter (AID 1101); conditions: luminescence, 24 h, higher = more signal, called active from +8 up or from −8 down;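 further: HEK293 cells carrying a splicing-competent luciferase reporter gene; test concentration not given here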
[15] = target: Fibroblast growth factor 10 (Homo sapiens) (UniProt O15520); experiment: FGF10 binders on small-molecule microarrays, primary screen, biochemical, small-molecule microarray, 635 nm fluorescence (AID 1102); conditions: FGF10 binding, fluorescence 635 nm, higher = more signal
Chain of Fibroblast growth factor 10 (Homo sapiens) (O15520 whole entry, looked up): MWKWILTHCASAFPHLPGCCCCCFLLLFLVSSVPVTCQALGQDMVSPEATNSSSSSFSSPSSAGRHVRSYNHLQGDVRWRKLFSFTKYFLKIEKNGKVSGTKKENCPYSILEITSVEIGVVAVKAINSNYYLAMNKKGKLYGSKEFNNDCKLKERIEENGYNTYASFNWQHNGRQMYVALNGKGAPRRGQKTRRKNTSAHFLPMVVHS

[16] = test system: glycogen synthase kinase-3 (GSK3A per assay name; protocol says GSK3B); experiment: GSK3 binders on small-molecule microarrays, primary screen, biochemical, small-molecule microarray, 635 nm fluorescence, GSK3A (AID 1103); conditions: small-molecule microarray binding, fluorescence 635 nm; higher = more signal; further: the record names both GSK3A and GSK3B
[17] = target: Epidermal growth factor receptor (Homo sapiens) (UniProt P00533); experiment: EGFR binders on small-molecule microarrays, primary screen, biochemical, small-molecule microarray, 635 nm fluorescence (AID 1104); conditions: EGFR binding, higher = more signal;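 further: score merges 667 nm emission intensity with spot signal to noise over triplicate slides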
Chain of Epidermal growth factor receptor (Homo sapiens) (P00533 whole entry, looked up): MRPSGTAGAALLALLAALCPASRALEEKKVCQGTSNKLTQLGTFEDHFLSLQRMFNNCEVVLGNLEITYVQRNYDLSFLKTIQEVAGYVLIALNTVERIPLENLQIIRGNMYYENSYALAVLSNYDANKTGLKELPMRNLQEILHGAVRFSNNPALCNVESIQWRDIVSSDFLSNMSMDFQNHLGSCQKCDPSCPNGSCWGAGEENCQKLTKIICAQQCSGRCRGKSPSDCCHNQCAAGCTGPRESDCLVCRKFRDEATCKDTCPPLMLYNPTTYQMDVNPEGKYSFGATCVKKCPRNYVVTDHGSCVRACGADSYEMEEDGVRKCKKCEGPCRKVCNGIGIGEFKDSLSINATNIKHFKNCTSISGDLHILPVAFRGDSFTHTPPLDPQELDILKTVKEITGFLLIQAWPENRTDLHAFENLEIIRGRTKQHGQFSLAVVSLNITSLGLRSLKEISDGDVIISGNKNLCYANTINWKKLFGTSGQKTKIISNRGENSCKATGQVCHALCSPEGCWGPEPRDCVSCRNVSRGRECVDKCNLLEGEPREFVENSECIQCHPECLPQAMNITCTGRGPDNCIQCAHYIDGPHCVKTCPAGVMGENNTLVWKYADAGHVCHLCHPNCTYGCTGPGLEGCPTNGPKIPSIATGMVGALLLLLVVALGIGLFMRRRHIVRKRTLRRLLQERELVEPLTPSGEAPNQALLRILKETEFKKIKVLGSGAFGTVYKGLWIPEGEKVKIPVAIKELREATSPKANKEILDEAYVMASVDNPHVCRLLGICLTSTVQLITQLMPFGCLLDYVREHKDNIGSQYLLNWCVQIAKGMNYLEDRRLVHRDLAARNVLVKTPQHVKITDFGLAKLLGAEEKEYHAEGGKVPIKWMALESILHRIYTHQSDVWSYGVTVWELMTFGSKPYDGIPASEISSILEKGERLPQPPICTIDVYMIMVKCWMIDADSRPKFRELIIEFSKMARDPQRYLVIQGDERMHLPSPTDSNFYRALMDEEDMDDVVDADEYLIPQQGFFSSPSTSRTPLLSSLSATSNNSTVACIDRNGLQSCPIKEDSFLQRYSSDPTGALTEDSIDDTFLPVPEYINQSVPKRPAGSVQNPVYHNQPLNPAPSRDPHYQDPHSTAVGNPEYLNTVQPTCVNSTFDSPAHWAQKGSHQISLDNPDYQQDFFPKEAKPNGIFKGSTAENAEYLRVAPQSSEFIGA

[18] = target: Follistatin-related protein 3 (Homo sapiens) (UniProt O95633); experiment: FSTL3 binders on small-molecule microarrays, primary screen, biochemical, small-molecule microarray, 635 nm fluorescence (AID 1105); conditions: FSTL3 binding, higher = more signal;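 further: score merges emission near 667 nm and signal to noise per printed spot across three slides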
Chain of Follistatin-related protein 3 (Homo sapiens) (O95633 whole entry, looked up): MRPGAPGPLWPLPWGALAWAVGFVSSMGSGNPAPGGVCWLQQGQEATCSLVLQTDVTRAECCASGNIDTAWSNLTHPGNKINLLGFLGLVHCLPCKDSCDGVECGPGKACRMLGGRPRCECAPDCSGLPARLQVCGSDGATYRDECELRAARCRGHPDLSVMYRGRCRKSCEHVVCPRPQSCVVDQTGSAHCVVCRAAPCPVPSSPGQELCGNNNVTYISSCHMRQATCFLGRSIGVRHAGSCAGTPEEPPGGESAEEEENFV

[19] = target: Dickkopf-related protein 1 (Homo sapiens) (UniProt O94907); experiment: DKK1 binders on small-molecule microarrays, primary screen, biochemical, small-molecule microarray, 635 nm fluorescence scan (AID 1106); conditions: DKK1 binding, higher = more signal;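 further: score merges emission near 667 nm with signal to noise over three replicate slides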
Chain of Dickkopf-related protein 1 (Homo sapiens) (O94907 whole entry, looked up): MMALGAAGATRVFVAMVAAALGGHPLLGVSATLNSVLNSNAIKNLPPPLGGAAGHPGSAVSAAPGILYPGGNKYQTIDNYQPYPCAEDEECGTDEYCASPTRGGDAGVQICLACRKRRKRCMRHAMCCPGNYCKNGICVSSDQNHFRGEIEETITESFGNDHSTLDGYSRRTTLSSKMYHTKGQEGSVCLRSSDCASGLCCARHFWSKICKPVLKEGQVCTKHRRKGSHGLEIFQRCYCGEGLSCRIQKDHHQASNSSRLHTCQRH

[20] = test system: Inhibin beta A chain (activin A); experiment: INHBA (activin A) binders on microarrays, primary screen, biochemical, small-molecule microarray, 635 nm fluorescence scan (AID 1107); conditions: small-molecule microarray binding, higher = more signal;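 further: mouse activin A protein probed at 4.33 µg/mL on printed slides; score merges bound-protein fluorescence near 667 nm with spot signal-to-noise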

In the case of `CC(C)=C1C(=O)C(c2ccccc2)=C2CN3C(=O)N(CCc4ccccc4)C(=O)[C@]3(C)[C@H]21`, the composite z-score [1] is reported as -0.638, the z-score [2] is reported as -0.37 (inactive) and the z-score [3] is reported as -0.262 (inactive). For the same compound, the z-score [4] was 1.48 (inactive), the composite z-score [5] was 1.19 and the z-score [6] was -1.27 (inactive). It also gave a composite z-score [7] of 0.211, a composite z-score [8] of -0.335 and a composite z-score [9] of 0.451. For the same compound, the composite z-score [10] was -0.0251, the composite z-score [11] was 1.27 and the composite z-score [12] was 0.915. For the same compound, the composite z-score [13] was 1.13, the z-score [14] was 1.15 (inactive) and the composite z-score [15] was 0.139. It also gave a composite z-score [16] of -0.701, a composite z-score [17] of -0.276 and a composite z-score [18] of -0.0755. It also gave a composite z-score [19] of -0.538 and a composite z-score [20] of 1.02.

In the case of `NC(=O)N1C(=O)C2C(C1=O)C1C=C(CCCO)C2C(c2ccc(CN3CCCC3)cc2)N1Cc1cc2c(cc1Br)OCO2` (stereo not given), the composite z-score [1] is reported as 0.964, the z-score [2] is reported as -2.23 (inactive) and the z-score [3] is reported as -0.251 (inactive). For the same compound, the z-score [4] was -0.665 (inactive), the composite z-score [5] was 0.835 and the z-score [6] was 0.181 (inactive). It also gave a composite z-score [7] of -0.128, a composite z-score [8] of 0.208 and a composite z-score [9] of -0.788. The composite z-score [10] was -0.211, the composite z-score [11] was -0.0167 and the composite z-score [12] was -0.204. For the same compound, the composite z-score [13] was 0.228, the z-score [14] was 0.343 (inactive) and the composite z-score [15] was 0.325. It also gave a composite z-score [16] of 0.177, a composite z-score [17] of -0.287 and a composite z-score [18] of -0.0816. It also gave a composite z-score [19] of 0.388 and a composite z-score [20] of 0.45.

For `CC(C)NC(=O)[C@@H]1c2ccccc2C(=O)N(Cc2ccccc2C(F)(F)F)[C@H]1c1ccc(CO)cc1`, the composite z-score [1] was -0.123, the z-score [2] was -0.202 (inactive) and the z-score [3] was 0.163 (inactive). For the same compound, the z-score [4] was -1.04 (inactive), the composite z-score [5] was 2.36 and the z-score [6] was -0.327 (inactive). For the same compound, the composite z-score [7] was -0.241, the composite z-score [8] was -0.238 and the composite z-score [9] was 0.0828. For the same compound, the composite z-score [10] was 0.668, the composite z-score [11] was 1.68 and the composite z-score [12] was 1.35. The composite z-score [13] was 0.218, the z-score [14] was 0.438 (inactive) and the composite z-score [15] was 0.697. For the same compound, the composite z-score [16] was -0.295, the composite z-score [17] was -0.08 and the composite z-score [18] was 0.147. The composite z-score [19] was -0.393 and the composite z-score [20] was -0.349.

For `COC(=O)[C@@]1(Cc2ccc(F)cc2)[C@H]2c3cc(C(=O)N4CCCC4)n(CCc4ccccn4)c3C[C@H]2CN1C(=O)c1ccccc1`, the composite z-score [1] was -0.63, the z-score [2] was -0.0526 (inactive) and the z-score [3] was 0.804 (inactive). The z-score [4] was 0.414 (inactive), the composite z-score [5] was 2.89 and the z-score [6] was -0.223 (inactive). It also gave a composite z-score [7] of 0.181, a composite z-score [8] of -0.701 and a composite z-score [9] of 0.572. The composite z-score [10] was -0.164, the composite z-score [11] was 0.785 and the composite z-score [12] was 0.507. For the same compound, the composite z-score [13] was 1.02, the z-score [14] was -1.31 (inactive) and the composite z-score [15] was 0.577. It also gave a composite z-score [16] of -0.73, a composite z-score [17] of -0.559 and a composite z-score [18] of -0.575. The composite z-score [19] was -0.554 and the composite z-score [20] was 0.987.

In the case of `COc1ccc([Si](C)(C)[C@H]2[C@H](CCO)O[C@@]3(C(=O)N(Cc4cccc(N5C(=O)c6ccccc6Oc6ccccc65)c4)c4ccccc43)[C@@H]2C)cc1`, the composite z-score [1] is reported as 0.891, the z-score [2] is reported as 2.14 (inactive) and the z-score [3] is reported as -0.506 (inactive). For the same compound, the z-score [4] was 23.1 (active), the composite z-score [5] was 1.51 and the z-score [6] was 1.03 (inactive). The composite z-score [7] was -0.118, the composite z-score [8] was -0.202 and the composite z-score [9] was 0.451. For the same compound, the composite z-score [10] was -0.108, the composite z-score [11] was 0.742 and the composite z-score [12] was -0.109. The composite z-score [13] was -0.236, the z-score [14] was -1.93 (inactive) and the composite z-score [15] was 0.396. For the same compound, the composite z-score [16] was -0.479, the composite z-score [17] was 0.111 and the composite z-score [18] was -0.628. For the same compound, the composite z-score [19] was -0.0781 and the composite z-score [20] was 0.212.
